Values joined by “and” are separate entries in the source; they are usually repeats but may differ in a detail not shown here. Identical values can stand only once. A structure can be active in one record and inactive in another. Active and inactive are the calls of the source. The calls were made as follows: active = hit-call score of the fitted dose curve at least 0.9, where 1 is the maximum; inactive = score below 0.9.
Legend:
[1] = read-out: Plasminogen activator inhibitor-1 (PAI1), SERPINE1 (gene 5054); assay: BSK_CASM3C_PAI1: BioMAP Diversity Plus: CASM3C Assay for Plasminogen activator inhibitor-1 (PAI1) Biomarker Activity (AID 2284284); details: primary human coronary artery smooth muscle cells;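 also: PAI-1 protein level measured by ELISA 24 h after dosing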
[2] = read-out: Monocyte Chemoattractant Protein-1 (MCP1), CCL2 (gene 6347); assay: BSK_hDFCGF_MCP1: BioMAP Diversity Plus: hDFCGF Assay for Monocyte Chemoattractant Protein-1 (MCP1) Biomarker Activity (AID 2284285); details: primary human foreskin fibroblasts
In short: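 MCP-1 ELISA readout was taken 24 hours after dosing primary human dermal fibroblasts in the hDFCGF system, with DMSO as baseline. Parallel sulforhodamine B staining of total protein tracked overt cytotoxicity.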

[3] = read-out: Vascular cell adhesion molecule 1 (VCAM1), VCAM1 (gene 7412); assay: BSK_IMphg_VCAM1: BioMAP Diversity Plus: IMphg Assay for Vascular cell adhesion molecule 1 (VCAM1) Biomarker Activity (AID 2284286); details: primary human endothelial cells with macrophages
In short: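 ELISA read-out of VCAM-1 on venular endothelial cell/macrophage co-cultures at 24 h post-treatment, with DMSO as baseline and positive-direction fitting. Parallel sulforhodamine B total-protein staining (560 nm) served as the overt cytotoxicity measure.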

[4] = read-out: Intercellular Adhesion Molecule 1 (ICAM1), ICAM1 (gene 3383); assay: BSK_hDFCGF_ICAM1: BioMAP Diversity Plus: hDFCGF Assay for Intercellular Adhesion Molecule 1 (ICAM1) Biomarker Activity (AID 2284287); details: primary human foreskin fibroblasts
In short: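 ICAM-1 ELISA readout 24 h after dosing, DMSO as baseline, in human dermal foreskin fibroblast cultures. Cytotoxicity checked in parallel wells by SRB staining (0.1% SRB, 10% TCA fixation, 560 nm).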

CD40, CD40 (gene 958) = assay: BSK_IMphg_CD40: BioMAP Diversity Plus: IMphg Assay for CD40 Biomarker Activity (AID 2284288); details: primary human endothelial cells with macrophages
In short: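 ELISA read-out of cell-surface CD40 at 24 h in human venular endothelial cell/macrophage co-cultures. Activity fitted in the positive direction against DMSO; parallel SRB staining (560 nm) gauges overt cytotoxicity.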

[5] = read-out: TIMP metallopeptidase inhibitor 2 (TIMP2), TIMP2 (gene 7077); assay: BSK_hDFCGF_TIMP2: BioMAP Diversity Plus: hDFCGF Assay for TIMP metallopeptidase inhibitor 2 (TIMP2) Biomarker Activity (AID 2284289); details: primary human foreskin fibroblasts
In short: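 Primary human foreskin fibroblasts in the hDFCGF system, dosed for 24 h; TIMP-2 level measured by ELISA, fitted in the positive direction against DMSO; cytotoxicity checked in parallel by sulforhodamine B total protein staining.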

[6] = read-out: Interleukin-1 alpha (IL1a), IL1A (gene 3552); assay: BSK_IMphg_IL1a: BioMAP Diversity Plus: IMphg Assay for Interleukin-1 alpha (IL1a) Biomarker Activity (AID 2284290); details: primary human endothelial cells with macrophages
In short: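 IL-1α is quantified by ELISA at 24 h in the endothelial/macrophage IMphg co-culture, with gain of signal fitted relative to DMSO. Parallel SRB total-protein staining flags overt toxicity.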

[7] = read-out: E-selectin (Homo sapiens) (UniProt P16581); assay: BSK_IMphg_ESelectin: BioMAP Diversity Plus: IMphg Assay for Eselectin Biomarker Activity (AID 2284291); details: primary human endothelial cells with macrophages
In short: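 Analysed against DMSO baseline in the positive fitting direction, this endpoint is an ELISA read of E-selectin. It comes from human venular endothelial cells co-cultured with macrophages, sampled 24 h post-dose.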

[8] = BSK_IMphg_SRB: Viability Assessment in the BioMAP Diversity Plus: IMphg Assay (AID 2284292); details: primary human endothelial cells with macrophages;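 also: measured one day after compound addition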
In short: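 SRB viability endpoint: cultures of human endothelial cells plus macrophages fixed with 10% TCA, stained with 0.1% SRB, read at 560 nm 24 h post-dosing. Only gain-of-signal fitted, relative to DMSO.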

[9] = read-out: Macrophage colony-stimulating factor (MCSF), CSF1 (gene 1435); assay: BSK_IMphg_MCSF: BioMAP Diversity Plus: IMphg Assay for Macrophage colony-stimulating factor (MCSF) Biomarker Activity (AID 2284293); details: primary human endothelial cells with macrophages
In short: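 M-CSF was measured by ELISA in human venular endothelial cell/macrophage co-cultures dosed for 24 hours. Sulforhodamine B staining of parallel cultures assessed cytotoxicity; data fitted against DMSO baseline.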

[10] = read-out: Interleukin-10 (IL10), IL10 (gene 3586); assay: BSK_IMphg_IL10: BioMAP Diversity Plus: IMphg Assay for Interleukin-10 (IL10) Biomarker Activity (AID 2284294); details: primary human endothelial cells with macrophages
In short: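 IL-10 read by ELISA after 24 h chemical exposure of primary human venular endothelial cell/macrophage cocultures, with DMSO as baseline. Parallel SRB staining (560 nm) gauged overt cytotoxicity.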

[11] = BSK_IMphg_SRB.Mphg: Macrophage Viability Assessment in the BioMAP Diversity Plus: IMphg Assay (AID 2284295); details: primary human endothelial cells with macrophages
In short: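 Cytotoxicity read-out: parallel cultures fixed with 10% TCA, stained with 0.1% sulforhodamine B, read at 560 nm. System combines venular endothelium and macrophages; sampled 24 h post-dosing, fitted positively relative to DMSO control.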

[12] = read-out: Thrombomodulin, THBD (gene 7056); assay: BSK_LPS_Thrombomodulin: BioMAP Diversity Plus: LPS Assay for Thrombomodulin Biomarker Activity (AID 2284296); details: primary human HUVEC with PBMC
In short: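 Thrombomodulin on the surface of LPS-activated endothelial/PBMC co-cultures was quantified by ELISA at 24 hours post-dosing, with DMSO as baseline. Parallel SRB total-protein staining flagged overt cytotoxicity.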

CD69, CD69 (gene 969) = assay: BSK_LPS_CD69: BioMAP Diversity Plus: LPS Assay for CD69 Biomarker Activity (AID 2284303); details: primary human HUVEC with PBMC
In short: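 CD69 surface levels were read by ELISA after 24 h chemical treatment of an LPS-stimulated HUVEC plus PBMC co-culture; positive-direction fit against DMSO vehicle.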

Measured: AC50

Chain of E-selectin (Homo sapiens) (P16581 whole entry, looked up): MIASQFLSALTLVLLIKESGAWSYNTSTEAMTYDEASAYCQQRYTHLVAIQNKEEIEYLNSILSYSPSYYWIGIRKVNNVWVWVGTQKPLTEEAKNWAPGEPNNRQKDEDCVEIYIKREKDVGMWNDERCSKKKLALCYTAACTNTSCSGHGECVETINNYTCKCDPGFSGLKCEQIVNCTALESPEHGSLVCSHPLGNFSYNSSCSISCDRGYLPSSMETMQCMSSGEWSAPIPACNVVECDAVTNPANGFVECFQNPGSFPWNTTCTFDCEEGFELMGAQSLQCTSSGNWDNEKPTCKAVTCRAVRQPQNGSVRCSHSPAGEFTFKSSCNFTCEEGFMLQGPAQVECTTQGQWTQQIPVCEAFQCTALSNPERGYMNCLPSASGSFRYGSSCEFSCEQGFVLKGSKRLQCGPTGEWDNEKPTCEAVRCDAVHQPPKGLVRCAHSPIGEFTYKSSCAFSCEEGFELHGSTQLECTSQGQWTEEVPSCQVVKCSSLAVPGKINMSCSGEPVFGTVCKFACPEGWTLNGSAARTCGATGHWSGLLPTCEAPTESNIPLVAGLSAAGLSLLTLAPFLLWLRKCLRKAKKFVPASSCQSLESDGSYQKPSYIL

OCC(F)(F)C(F)(F)C(F)(F)F
inactive: all assays above

C=CC(=O)OCC(F)(F)C(F)(F)C(F)(F)C(F)(F)COC(=O)C=C
active: [1] 53.7 µM and 53.4 µM | [2] 7.35 µM and 7.89 µM | [3] 30.4 µM and 23.4 µM | [4] 10.6 µM and 10.3 µM | [5] 12.4 µM and 12.7 µM | [6] 30 µM | [7] 25.1 µM and 31.3 µM | [10] 24.4 µM and 33.7 µM | [11] 21.5 µM and 51.8 µM | [12] 51.4 µM
inactive: [6] | [8] | [9] | [12]

OCC(F)(F)C(F)(F)C(F)(F)C(F)(F)C(F)(F)C(F)(F)F
active: [2] 23 µM | [5] 42.2 µM | [11] 21.6 µM
inactive: [1] | [2] | [3] | [4] | [5] | [6] | [7] | [8] | [9] | [10] | [11] | [12]

FC1CC(F)(F)C(F)(F)C1(F)F (stereo unspecified)
inactive: all assays above

O=C(O)C(F)(F)C(F)(F)C(F)(F)C(F)(F)C(F)(F)C(F)(F)C(F)(F)C(F)(F)Cl
active: [2] 44.4 µM and 47 µM | [3] 48.5 µM and 45.7 µM | [4] 14.1 µM and 8.21 µM | [5] 6.54 µM | [8] 56.6 µM and 47.9 µM | [10] 45.8 µM and 45.3 µM | [11] 44.4 µM | [12] 30 µM and 27.2 µM
inactive: [1] | [5] | [6] | [7] | [9] | [11]

FC(F)(F)C(F)(F)C(F)(F)C(F)(F)C(F)(F)C(F)(F)CCS
active: [10] 2.49 µM | [11] 2.57 µM
inactive: [1] | [2] | [3] | [4] | [5] | [6] | [7] | [8] | [9] | [10] | [11] | [12] | CD69, CD69 (gene 969)

FC(F)(F)C(F)(F)C(F)(F)C(F)(F)C(F)(F)CCI
inactive: all assays above

O=C(O)C(F)(F)C(F)(F)F
not listed: CD69, CD69 (gene 969)
inactive: all other assays above

O=C(O)C(F)(F)C(F)(F)C(F)(F)C(F)(F)C(F)(F)C(F)(F)C(F)(F)C(F)(F)C(F)(F)C(F)F
inactive: [1] | [3] | [4] | CD40, CD40 (gene 958) | [5] | [6] | [7] | [9]
active: [2] 23.4 µM and 42 µM | [3] 52.7 µM | [4] 14.5 µM | [8] 55.7 µM and 50.4 µM | [10] 47.3 µM and 45 µM | [11] 49 µM and 22.5 µM | [12] 55 µM and 12.4 µM

COC(=O)CCC(F)(F)C(F)(F)C(F)(F)C(F)(F)F
active: [10] 7.74 µM
inactive: [1] | [2] | [3] | [4] | CD40, CD40 (gene 958) | [5] | [6] | [7] | [8] | [9] | [10] | [11] | [12]

O=C(O)C=C(C(F)(F)F)C(F)(F)F
active: [2] 2.31 µM | [3] 30 µM | [7] 20.2 µM and 18 µM | [10] 12.8 µM and 11.3 µM | [12] 1.97 µM
inactive: [1] | [2] | [3] | [4] | [5] | [6] | [8] | [9] | [11] | [12]

O=S(=O)(OCC(F)F)C(F)(F)F
active: [11] 0.221 µM
inactive: [1] | [2] | [3] | [4] | CD40, CD40 (gene 958) | [5] | [6] | [7] | [8] | [9] | [10] | [11] | [12]

C=C(C)C(=O)OCC(F)(F)C(F)(F)C(F)(F)C(F)(F)C(F)(F)C(F)(F)C(F)(F)F
inactive: [1] | [2] | [3] | [4] | [5] | [6] | [7] | [8] | [9] | [10] | [11] | [12] | CD69, CD69 (gene 969)
active: [10] 3.33 µM | [11] 0.0248 µM
